Measured values taken from PubChem BioAssay (NCI).
Values joined by “and” are separate entries in the source; they are usually repeats but may differ in a detail not shown here. Equal entries are not always repeated. Compounds without any hit were thinned out: in the full panel of roughly 83,000, 20% have a hit.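 Treatment: one concentration, 48 hours, 96-well format. Scoring: percent growth, with anything below 10 considered active.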 Active and inactive are the calls of the source.

What was measured:
Test in all cases: NCI-60 one-dose screen, 48 h (100 = growth as untreated, 0 = no growth, -100 = all killed)
Conditions in all cases: 10 µM unless noted
[1] = tested on: SK-MEL-2 melanoma
[2] = tested on: EKVX NSCLC
[3] = tested on: SN12C renal
[4] = tested on: UO-31 renal
[5] = tested on: TK-10 renal
[6] = tested on: ACHN renal
[7] = tested on: CAKI-1 renal
[8] = tested on: A498 renal
[9] = tested on: CCRF-CEM leukemia
[10] = tested on: MOLT-4 leukemia
[11] = tested on: SR leukemia
[12] = tested on: RPMI-8226 leukemia
[13] = tested on: OVCAR-8 ovarian
[14] = tested on: OVCAR-5 ovarian
[15] = tested on: OVCAR-4 ovarian
[16] = tested on: SK-OV-3 ovarian
[17] = tested on: OVCAR-3 ovarian
[18] = tested on: HS 578T breast
[19] = tested on: NCI/ADR-RES ovarian
[20] = tested on: IGROV1 ovarian

| Compound | growth [1] | growth [2] | growth [3] | growth [4] | growth [5] | growth [6] | growth [7] | growth [8] | growth [9] | growth [10] | growth [11] | growth [12] | growth [13] | growth [14] | growth [15] | growth [16] | growth [17] | growth [18] | growth [19] | growth [20] |
| --- | --- | --- | --- | --- | --- | --- | --- | --- | --- | --- | --- | --- | --- | --- | --- | --- | --- | --- | --- | --- |
| Nc1ncnc2c1ncn2C1CC(O)C(CO)O1 (stereo unspecified) | 37.6% (inactive) and 100% (inactive) | 100% (inactive) and 118% (inactive) | 105% (inactive) and 104% (inactive) | 89% (inactive) and 88.8% (inactive) | 113% (inactive) and 109% (inactive) | 110% (inactive) and 120% (inactive) | 103% (inactive) and 100% (inactive) | 105% (inactive) and 98.5% (inactive) | 114% (inactive) and 99.2% (inactive) | 114% (inactive) and 92.3% (inactive) | 110% (inactive) and 95% (inactive) | 102% (inactive) and 105% (inactive) | 102% (inactive) and 109% (inactive) | 103% (inactive) and 116% (inactive) | 113% (inactive) and 107% (inactive) | 105% (inactive) and 110% (inactive) | 127% (inactive) and 109% (inactive) | 107% (inactive) and 153% (inactive) | 104% (inactive) and 113% (inactive) |  |
| Oc1ccccc1C=NCC1CCC(CN=Cc2ccccc2O)CC1 (stereo unspecified) | 12.8% (inactive) | 109% (inactive) | 91% (inactive) | 72.4% (inactive) | 98.2% (inactive) | -13.8% (active) | 46.1% (inactive) | 117% (inactive) | 83.9% (inactive) | 75.6% (inactive) | 69.4% (inactive) | 90.9% (inactive) | 79.9% (inactive) | 67.6% (inactive) |  | 95% (inactive) | 116% (inactive) | 114% (inactive) | 80.4% (inactive) | 68.1% (inactive) |
| CCOc1ccc2cc(-c3nn(CC4CCN(C)CC4)c4ncnc(N)c34)ccc2c1 | 108% (inactive) | 101% (inactive) and 56.5% (inactive) | 83.7% (inactive) | 60.7% (inactive) and 62.9% (inactive) | 70.9% (inactive) and 77.8% (inactive) | 96.5% (inactive) and 53.9% (inactive) | 87.6% (inactive) and 85.5% (inactive) | 74% (inactive) and 23.7% (inactive) | 90.7% (inactive) and 3.75% (active) | 70.1% (inactive) and -4.41% (active) | 65.4% (inactive) and -27.1% (active) | 75.9% (inactive) and 2.42% (active) | 94.4% (inactive) and 65.2% (inactive) | 88.4% (inactive) and 80.8% (inactive) |  | 83.1% (inactive) and 85.2% (inactive) | 97.8% (inactive) and 59.3% (inactive) | 79.3% (inactive) and 35.8% (inactive) | 93.7% (inactive) and 63.1% (inactive) | 81.5% (inactive) and 61.3% (inactive) |
| Cn1cnc([N+](=O)[O-])c1Sc1ncnc2nc[nH]c12 | 57.7% (inactive) and 74.8% (inactive) | 83.3% (inactive) and 109% (inactive) | 75.8% (inactive) and 83.2% (inactive) | 63.4% (inactive) and 69% (inactive) | 52.8% (inactive) and 44.3% (inactive) | 84% (inactive) and 121% (inactive) | 49.2% (inactive) and 75.8% (inactive) | 87.7% (inactive) and 103% (inactive) | 48% (inactive) and 42.6% (inactive) | 66.1% (inactive) and 56.6% (inactive) | 44.9% (inactive) | 34.1% (inactive) and 36.5% (inactive) | 50% (inactive) and 75.4% (inactive) |  | 39.7% (inactive) and 53.2% (inactive) | 16.9% (inactive) | 50.8% (inactive) and 39.5% (inactive) | 79.6% (inactive) and 69.1% (inactive) | 67.2% (inactive) and 57.4% (inactive) | 74.5% (inactive) and 83.4% (inactive) |
| Cc1nn(-c2ccc(Cl)cc2)c2ncnc(N/N=C/c3ccccc3O)c12 | 12.3% (inactive) and 36% (inactive) | 38.1% (inactive) and 5.43% (active) | 23.1% (inactive) and 4.76% (active) | 35.2% (inactive) and -11.4% (active) | 16.4% (inactive) and 36.7% (inactive) | 16.5% (inactive) and 5.9% (active) | 13.5% (inactive) and 5.47% (active) | 78.5% (inactive) and 69.6% (inactive) | 6.41% (active) and -2.4% (active) | 9.43% (active) and 6.36% (active) | 4.8% (active) and 5.64% (active) | 37.1% (inactive) and 11.7% (inactive) | 14.1% (inactive) and 14% (inactive) |  | 19.5% (inactive) and 21.9% (inactive) | 4.44% (active) and 10.8% (inactive) | 34.9% (inactive) and 26.7% (inactive) | 81% (inactive) and 56.4% (inactive) | 19.1% (inactive) and 10.5% (inactive) | 23.9% (inactive) and 4.47% (active) |
| Cc1cc(=O)[nH]c(O)c1C#N | 108% (inactive) | 99.6% (inactive) and 99.9% (inactive) | 102% (inactive) and 93.7% (inactive) | 87.3% (inactive) and 105% (inactive) | 103% (inactive) and 92.9% (inactive) | 101% (inactive) and 95.7% (inactive) | 90.3% (inactive) and 60.5% (inactive) | 114% (inactive) and 111% (inactive) | 113% (inactive) and 90.3% (inactive) | 106% (inactive) and 101% (inactive) | 94.8% (inactive) and 122% (inactive) | 119% (inactive) and 332% (inactive) | 105% (inactive) and 101% (inactive) |  | 99.8% (inactive) and 104% (inactive) | 105% (inactive) and 96.2% (inactive) | 112% (inactive) | 120% (inactive) and 109% (inactive) | 106% (inactive) and 105% (inactive) | 100% (inactive) |
| CN(C)CCCN1c2ccccc2Sc2ccc(Cl)cc21 | 77.6% (inactive) and 107% (inactive) and 112% (inactive) | 91.6% (inactive) and 147% (inactive) | 66.7% (inactive) and 117% (inactive) and 78.8% (inactive) | 54.4% (inactive) and 89.3% (inactive) and 50.3% (inactive) | 122% (inactive) and 92.6% (inactive) | 44.8% (inactive) and 108% (inactive) and 68.7% (inactive) | 75.1% (inactive) and 257% (inactive) and 52.5% (inactive) | 105% (inactive) and 120% (inactive) and 108% (inactive) | 73.6% (inactive) and 98.7% (inactive) | 69.7% (inactive) and 102% (inactive) and 83.3% (inactive) | 67.9% (inactive) and 105% (inactive) and 62.2% (inactive) | 71% (inactive) and 97.9% (inactive) and 103% (inactive) | 85.6% (inactive) and 93% (inactive) and 94.2% (inactive) | 90.8% (inactive) and 113% (inactive) and 95.6% (inactive) | 83.3% (inactive) and 113% (inactive) and 85.9% (inactive) | 24.1% (inactive) and 76.5% (inactive) | 84.2% (inactive) and 112% (inactive) and 83.4% (inactive) | 90.3% (inactive) and 90.2% (inactive) and 89.1% (inactive) | 85% (inactive) and 109% (inactive) and 89.5% (inactive) |  |
| CNC(=O)c1cccnc1 | 118% (inactive) | 110% (inactive) | 111% (inactive) | 84.8% (inactive) | 103% (inactive) | 104% (inactive) | 92.1% (inactive) | 85.6% (inactive) | 87.9% (inactive) | 106% (inactive) | 87.4% (inactive) | 112% (inactive) | 100% (inactive) | 110% (inactive) | 108% (inactive) |  | 116% (inactive) | 107% (inactive) | 97% (inactive) | 111% (inactive) |
| CN(C)c1ccc2nc3ccc(=[N+](C)C)cc-3sc2c1 | 20% (inactive) and 47.3% (inactive) and 79.6% (inactive) | 41.7% (inactive) and 46.9% (inactive) | 24.3% (inactive) and 12.5% (inactive) and 9.23% (active) | 62.3% (inactive) and 57.2% (inactive) and 78.6% (inactive) | 58.1% (inactive) and 73.9% (inactive) and 110% (inactive) | 24.6% (inactive) and 24.4% (inactive) and 83% (inactive) | 30.9% (inactive) and 23.4% (inactive) and 83.2% (inactive) | 58.4% (inactive) and 75.9% (inactive) | 2.85% (active) and 26.7% (inactive) and 24% (inactive) | 24.4% (inactive) and 21.7% (inactive) and 32.9% (inactive) | 29.2% (inactive) and 39.6% (inactive) and 51.5% (inactive) | 40.4% (inactive) and 34.1% (inactive) and 40.2% (inactive) | 3.76% (active) and 0.437% (active) and 8.05% (active) | 17.7% (inactive) and 14.5% (inactive) and 30.6% (inactive) |  | 41.4% (inactive) and 60% (inactive) and 73.2% (inactive) | 0.379% (active) and -3.68% (active) and 10.2% (inactive) | 49.8% (inactive) and 111% (inactive) | 12.1% (inactive) and 10.9% (inactive) and 13.9% (inactive) | 9.73% (active) and 1.01% (active) and 43.1% (inactive) |
